Data as given in PubChem BioAssay (NCI).
This is part of a sample that, as a whole, favours compounds with a hit. Of some 83,000 tested, about 20% had one in any assay.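 96-well plates, one dose, 48 hours. Percent growth reported; active if below 10.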 Calls of active or inactive are those of the source.

Tests used:
Assay in all cases: NCI-60 one-dose screen, 48 h (100 = growth as untreated, 0 = no growth, -100 = all killed)
Conditions in all cases: 10 µM unless noted
T-47D breast = tested on: T-47D breast
BT-549 breast = tested on: BT-549 breast
MDA-MB-435 melanoma = tested on: MDA-MB-435 melanoma
SW-620 colon = tested on: SW-620 colon
MCF7 breast = tested on: MCF7 breast
HCT-116 colon = tested on: HCT-116 colon
HCC-2998 colon = tested on: HCC-2998 colon
KM12 colon = tested on: KM12 colon

Measured: growth

Nc1nc(SCc2cccnc2)c2ncn(C3OC(CO)C(O)C3O)c2n1 (centres undefined)
inactive: T-47D breast 110% | BT-549 breast 98.1% | MDA-MB-435 melanoma 104% | SW-620 colon 97.9% | MCF7 breast 94.9% | HCT-116 colon 93.8% | HCC-2998 colon 96.6% | KM12 colon 98.4%

Oc1c(Cl)cc(Cl)c(Cl)c1Cc1c(O)c(Cl)cc(Cl)c1Cl
inactive: T-47D breast 33.8% | BT-549 breast 17.2% | MDA-MB-435 melanoma 10.4% | SW-620 colon 16.7% | MCF7 breast 10.3%
active: HCT-116 colon 3.93% | HCC-2998 colon 7.48% | KM12 colon 8.09%

O=C(/C=C(\Nc1ccccc1)c1ccccc1)c1cn(-c2ccc([N+](=O)[O-])cc2)nn1
inactive: T-47D breast 96.4% | BT-549 breast 110% | MDA-MB-435 melanoma 102% | SW-620 colon 93.2% | MCF7 breast 103% | HCT-116 colon 92.1% | HCC-2998 colon 103% | KM12 colon 110%

Cc1cc2ccccn2c1C(=O)c1ccc(C(=O)c2ccccc2)cc1
inactive: T-47D breast 77.3% | BT-549 breast 92.5% | MDA-MB-435 melanoma 91.3% | SW-620 colon 84.2% | MCF7 breast 96.5% | HCT-116 colon 88.7% | HCC-2998 colon 83.8% | KM12 colon 113%

O=C(O)CCNS(=O)(=O)c1ccc(-c2ccccc2)cc1
inactive: T-47D breast 108% | BT-549 breast 127% | MDA-MB-435 melanoma 102% | SW-620 colon 95.4% | MCF7 breast 106% | HCT-116 colon 108% | HCC-2998 colon 111% | KM12 colon 117%

CCN(CC)CCSc1ncnc2c1cnn2-c1ccc(S(N)(=O)=O)cc1
inactive: T-47D breast 102% | BT-549 breast 100% | MDA-MB-435 melanoma 76.2% | SW-620 colon 73.5% | MCF7 breast 83.1% | HCT-116 colon 70.6% | HCC-2998 colon 97.8% | KM12 colon 106%

COc1cc(-c2nc3nc4sc(C)c(C)c4c(=O)n3[nH]2)cc(OC)c1OC
active: MDA-MB-435 melanoma 7.6%
inactive: T-47D breast 57% | BT-549 breast 77.8% | SW-620 colon 79.1% | MCF7 breast 35.7% | HCT-116 colon 75.9% | HCC-2998 colon 94.2% | KM12 colon 76.6%

COc1ccc(N2CCN(CC(=O)N3CCN(c4nnc(-c5ccccc5)c(-c5ccccc5)n4)CC3)CC2)cc1
inactive: T-47D breast 20.1% | BT-549 breast 47.8% | MDA-MB-435 melanoma 45.2% | SW-620 colon 54.6% | MCF7 breast 36.4% | HCT-116 colon 29.5% | HCC-2998 colon 62.4% | KM12 colon 37.2%

COc1ccc(/C=C/C(=O)c2cccc(NS(C)(=O)=O)c2)cc1
inactive: T-47D breast 70.6% | BT-549 breast 105% | MDA-MB-435 melanoma 90% | SW-620 colon 50.5% | MCF7 breast 50.4% | HCT-116 colon 21% | HCC-2998 colon 111% | KM12 colon 38.5%

C=CCNC(=O)/C(=C/c1cccc([N+](=O)[O-])c1)NC(=O)c1ccccc1
inactive: T-47D breast 98.2% | BT-549 breast 88.1% | MDA-MB-435 melanoma 101% | SW-620 colon 103% | MCF7 breast 101% | HCT-116 colon 98.2% | HCC-2998 colon 78.2% | KM12 colon 109%

COC(=O)N/N=C/c1coc2ccc(Cl)cc2c1=O
inactive: T-47D breast 83% | BT-549 breast 82.5% | MDA-MB-435 melanoma 103% | SW-620 colon 101% | MCF7 breast 88.9% | HCT-116 colon 95.5% | HCC-2998 colon 101% | KM12 colon 94%

Cc1ccc(-c2cc(-c3ccccc3)n(-c3ccccc3)n2)cc1
inactive: T-47D breast 74.6% | BT-549 breast 101% | MDA-MB-435 melanoma 89% | SW-620 colon 99.9% | MCF7 breast 97.5% | HCT-116 colon 29.9% | HCC-2998 colon 99.1% | KM12 colon 106%

C/C(=C\CCc1ccoc1)CC/C=C(\C)CCCN1CCSCC1
inactive: T-47D breast 60.9% | BT-549 breast 77.7% | MDA-MB-435 melanoma 91.1% | SW-620 colon 86.1% | MCF7 breast 43.2% | HCT-116 colon 53.8% | HCC-2998 colon 74.6% | KM12 colon 81%

O=C(Nc1ccccc1)c1cc(-n2cnc([N+](=O)[O-])c2)cc(-n2cnc([N+](=O)[O-])c2)n1
inactive: T-47D breast 107% | BT-549 breast 113% | MDA-MB-435 melanoma 122% | SW-620 colon 99.7% | MCF7 breast 116% | HCT-116 colon 103% | HCC-2998 colon 65.2% | KM12 colon 94.1%

c1ccc2nc(N/N=C3\CCCCC3C3CCCCC3)ccc2c1 (centres undefined)
inactive: T-47D breast 40.4% | BT-549 breast 61% | MDA-MB-435 melanoma 78.8% | SW-620 colon 44.2% | MCF7 breast 58.1% | HCC-2998 colon 64.2% | KM12 colon 38.4%
active: HCT-116 colon 6.79%

CCCCc1n(Cc2ccc3ccccc3c2)cc[n+]1Cc1ccc2ccccc2c1
active: T-47D breast -1.14% | BT-549 breast -76.4% | MDA-MB-435 melanoma -77.5% | SW-620 colon 1.48% | MCF7 breast -42.3% | HCT-116 colon -97.2% | HCC-2998 colon -5.21% | KM12 colon -82.5%

COc1ccc2c(c1)c(CC(=O)[Se]C)c(C)n2C(=O)c1ccc(Cl)cc1
inactive: T-47D breast 80.6% | SW-620 colon 29.9% | MCF7 breast 16% | HCC-2998 colon 68.8% | KM12 colon 61.6%
active: BT-549 breast -80.8% | MDA-MB-435 melanoma -20% | HCT-116 colon 0.342%

Cn1cc(NC(=O)Nc2cc(C(=O)O)n(C)c2)cc1C(=O)O
inactive: T-47D breast 107% | BT-549 breast 125% | MDA-MB-435 melanoma 115% | SW-620 colon 96.3% | MCF7 breast 116% | HCT-116 colon 102% | HCC-2998 colon 107% | KM12 colon 98.6%

COC(=O)c1cc2c(/C=C3/NC(=S)NC3=O)coc2n1C
inactive: T-47D breast 80.3% | BT-549 breast 72.9% | MDA-MB-435 melanoma 94.7% | SW-620 colon 96.6% | MCF7 breast 81.3% | HCT-116 colon 96.8% | HCC-2998 colon 103% | KM12 colon 96.5%

O=C(CN1CCN(c2ccc(Cl)cc2)CC1)N1CCN(c2nnc(-c3ccc(Cl)cc3)c(-c3ccc(Cl)cc3)n2)CC1
inactive: T-47D breast 52.4% | BT-549 breast 89.3% | MDA-MB-435 melanoma 73.4% | SW-620 colon 80.6% | MCF7 breast 56.7% | HCT-116 colon 47.2% | HCC-2998 colon 84.9% | KM12 colon 63%

Cc1sc2nc(NCc3ccccc3)[nH]c(=O)c2c1C
inactive: T-47D breast 31.6% | BT-549 breast 53.9% | SW-620 colon 26% | MCF7 breast 31% | HCT-116 colon 24.5% | HCC-2998 colon 87.7% | KM12 colon 36.2%
active: MDA-MB-435 melanoma -31%

Cc1csc(C#Cc2cncc(O)c2)n1
inactive: T-47D breast 98.3% | BT-549 breast 113% | MDA-MB-435 melanoma 96.8% | SW-620 colon 113% | MCF7 breast 97.8% | HCT-116 colon 103% | HCC-2998 colon 107% | KM12 colon 125%

O=C(COc1cccc(/C=C2\Oc3ccc4ccccc4c3C2=O)c1)c1ccc(Cl)cc1
inactive: T-47D breast 62.6% | MDA-MB-435 melanoma 96.1% | SW-620 colon 36% | MCF7 breast 63.9% | HCT-116 colon 41.7% | HCC-2998 colon 87.5% | KM12 colon 96.5%
active: BT-549 breast 3.5%

COc1cc(C(=O)/C=C/c2cccc(Nc3ccnc4cc(Cl)ccc34)c2)cc(OC)c1OC
active: T-47D breast -46.4% | BT-549 breast -27.9% | MDA-MB-435 melanoma -16.1% | SW-620 colon -51.5% | MCF7 breast -40.3% | HCT-116 colon -62.5% | KM12 colon -8.69%
inactive: HCC-2998 colon 40.1%

COc1cc(C2CC(C3C(=O)N(C)C(=O)N(C)C3=O)=NN2C=O)cc(OC)c1OC (centres undefined)
inactive: T-47D breast 83.8% | BT-549 breast 106% | MDA-MB-435 melanoma 101% | SW-620 colon 97.7% | MCF7 breast 97.6% | HCT-116 colon 102% | HCC-2998 colon 100% | KM12 colon 102%

Nc1ccccc1C#Cc1ccccc1C#Cc1ccc(OCCCCCCOc2ccc(C#Cc3ccccc3C#Cc3ccccc3N)cc2)cc1
inactive: T-47D breast 90.1% | BT-549 breast 104% | MDA-MB-435 melanoma 97.5% | SW-620 colon 98.9% | MCF7 breast 74.7% | HCT-116 colon 110% | HCC-2998 colon 95.5% | KM12 colon 113%

COc1ccc2c(c1)[n+](=O)c(C(=O)/C=C/c1cc(OC)c(OC)c(OC)c1)c(C)n2[O-]
inactive: T-47D breast 60.1% | BT-549 breast 28.8% | MDA-MB-435 melanoma 69.5% | SW-620 colon 72.4% | MCF7 breast 45.6% | HCT-116 colon 50.3% | HCC-2998 colon 98.1% | KM12 colon 88.6%

O=CN1N=C(c2ccc(Nc3ccnc4cc(Cl)ccc34)cc2)CC1c1ccc(Cl)cc1 (centres undefined)
active: MDA-MB-435 melanoma -19.6% | HCC-2998 colon -20.4% | KM12 colon 9.13%
inactive: T-47D breast 23.1% | BT-549 breast 55.3% | SW-620 colon 32.9% | MCF7 breast 18.4% | HCT-116 colon 11.7%
